Measured values reported in PubChem BioAssay (NCI).
The panel holds about 83,000 compounds, 20% with a hit somewhere; the sample as a whole holds those more often.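 In brief: 96-well plates, 48 h treatment, single concentration, percent growth endpoint.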 Unmarked numbers belong to inactive results. The source made the active and inactive calls. The calls were made as follows: active = growth percent below 10; inactive = the rest.

What follows are molecules tested on HL-60(TB) leukemia (assay: NCI-60 one-dose screen, 48 h (100 = growth as untreated, 0 = no growth, -100 = all killed)). Settings: 10 µM unless noted.
`COc1ccc(C(=O)CSc2nnc(-c3cc(-c4ccccc4)nc4ccccc34)o2)cc1` was tested, and the growth was 111%. `CN(C)c1ccc(/C=N/N=C(N)N)cc1` was tested, and the growth was 59.2%. With `CCCCCCCCCCCCCC[n+]1ccc2c(C)c3c(c(C)c2c1)c1cc(O)ccc1n3CC` the growth was -40.6% (active). For `CCOC(=O)CC1CSC(N/N=C/c2ccc(O)cc2)=N1` (stereo not given), the growth was 97.6%. `COc1cccc(-c2nc(SCC(=O)Nc3ccc(C(=O)/C=C/c4ccc(OC)c(OC)c4)cc3)[nH]c(=O)c2C#N)c1` showed a growth of 98.2%. Molecule `C=C(C[C@@](O)(C(=O)Oc1ccccc1)C(=O)C1CCCCC1)c1ccccc1` has a growth of 112%. With `C#CCOc1cccc(-c2ncc3cc(NC(=O)CCl)ccc3n2)c1` the growth was 14.3%. With `C#CC[C@@H]1C[C@]2(C)[C@H]3CC[C@@H]4[C@H]5C(C(=C)C)CC[C@]5(C(=O)NCCN(CCN)CCN)CC[C@@]4(C)[C@]3(C)CC[C@H]2C(C)(C)[C@H]1OC(C)=O` (stereo not given in full) the growth was 41.5%. Work on `Cc1nc2cc(Nc3nc(N4CCCCC4)nc(N4CCOCC4)n3)ccc2n1Cc1ccccc1` yielded a growth of 75%. For `COc1ccc(OC)c(Nc2nnc(-c3ccc(Cl)cc3)o2)c1`, the growth was 94.8%. Molecule `COc1ccc(/C=N\Nc2nc(SCCC(C)C)nc(-c3ccc(OC)cc3)c2C#N)cc1` has a growth of 34%. Work on `CC(Cc1nnc(SCC(=O)Nc2ccc(I)cc2)n1N)c1ccccc1` (stereo not given) yielded a growth of 158%. Molecule `O=C(Nc1ccc2ncnc(Nc3ccc(Oc4cccc(F)c4)c(Cl)c3)c2c1)c1ccc(CNCCO)cc1` has a growth of 22.3%. With `COc1ccc(-c2nnc(N3CCN(C(=O)CN4CCN(c5ccccc5)CC4)CC3)nc2-c2ccc(OC)cc2)cc1` the growth was -58.6% (active). With `COc1cccc(-c2nn(-c3ccccc3)cc2-c2ccnc(NCCCNC(=O)c3cccc(C(F)(F)F)c3)c2)c1` the growth was 7.43% (active). Molecule `C[Si](C)(C)Cc1ccccc1` has a growth of 125%. With `Cc1cccc(N2CCN(C(=S)c3ccc4c(c3)OCO4)CC2)c1` the growth was -20% (active). Molecule `COc1ccc(/C=N\NC(=O)c2ccncc2)cc1O` has a growth of 97.9%. For `Cc1ccc2oc(=O)cc(C3c4ccc([nH]4)C(c4cc(=O)oc5ccc(C)cc45)c4ccc([nH]4)C(c4cc(=O)oc5ccc(C)cc45)c4ccc([nH]4)C(c4cc(=O)oc5ccc(C)cc45)c4ccc3[nH]4)c2c1` (stereo not given), the growth was -24% (active). With `O=C(Nc1ccc(-n2cc(-c3ccncc3)c(-c3ccc(Cl)c(O)c3)n2)cc1)c1cc(Cl)cc(Cl)c1` the growth was 8.45% (active). `CN1CCOCCOCCOc2ccccc2NC(=O)c2nc(cnc2N)-c2ccc(cc2)S1(=O)=O` was tested, and the growth was -22.2% (active). For `O=C(/C=C/CN1CCOCC1)Nc1cc2c(Nc3cccc(Cl)c3F)ncnc2cc1OCCOC(F)F`, the growth was 89.5%. For `COc1ccc(-c2cc(/C=C/C(=O)c3ccc(N)cc3)[nH]n2)cc1OC`, the growth was 20.1%. In the case of `Cc1cc(N2CCSCC2)nc(NC2CCCC(Nc3ccnc4cc(Cl)ccc34)C2)n1` (stereo not given), the growth is reported as -68.7% (active). Work on `COc1cc(/C=C2\C(=O)Nc3cc(C)c(O)cc32)cc(OC)c1OC` yielded a growth of 46.7%. `O=C(N/N=C/c1ccccc1SSc1ccccc1/C=N/NC(=O)c1ccccc1)c1ccccc1` was tested, and the growth was 3.4% (active). `C/C(=N\NC(=O)Cn1c(-c2ccc(S(C)(=O)=O)cc2)nc2cc(Cl)ccc21)c1ccc(Cl)cc1` was tested, and the growth was 88.2%. `O=Cc1ccc(-c2cn3ccnc3c(-c3ccc4ncn(Cc5ccccc5)c4c3)n2)cc1` showed a growth of 83.5%. For `C1=NCCc2ccccc21`, the growth was 116%. In the case of `Cc1cccc2cc(/C=C/C(=O)/C=C/c3ccc(Cl)cc3)c(=O)[nH]c12`, the growth is reported as 44.2%. For `O=S(=O)(NCCNc1nccc(-c2c(-c3cccc(O)c3)nc3occn23)n1)c1ccc(Br)cc1`, the growth was 18%. In the case of `O=C(/C=C/c1ccccc1Br)c1cccc(OCCCCOc2cccc(C(=O)/C=C/c3ccccc3Br)c2)c1`, the growth is reported as 92%. Molecule `CN1C(=O)C2(NN=C(c3cccc4ccccc34)S2)c2ccccc21` (stereo not given) has a growth of 34.7%. With `C=C(C)[C@@H]1CC[C@]2(C(=O)N3CCCNCC3)CC[C@]3(C)[C@H](CC[C@@H]4[C@@]5(C)CCC(=O)C(C)(C)[C@@H]5CC[C@]43C)[C@@H]12` the growth was 67.4%. In the case of `CCCCCCCCCCCCCCCCCCOP(=O)(O)O`, the growth is reported as 102%. `C=CCC(=O)N[C@H](/C=C/C(=O)O)Cc1ccc(-c2cc(Cl)cc(Cl)c2)cc1` showed a growth of 101%. Work on `CN(C)CC#Cc1ccc2ncc(C#N)c(Nc3ccc(F)c(Cl)c3)c2c1` yielded a growth of 26.8%. With `Cc1ccc(-c2ccc(/C=C(\C#N)c3nc(-c4ccco4)cs3)o2)cc1` the growth was 101%. `C#COc1cccc(Nc2ncnc3cc(NC(=O)[C@H](C)Cl)ccc23)c1` showed a growth of 99.4% [6.25 µM]. For `CN1C(=O)N(C)C2C1NN=c1s/c(=C\c3ccccc3F)c(=O)n12` (stereo not given), the growth was -46.5% (active).
